Consider 39 compounds from PubChem BioAssay (NCATS).

Records with an inconclusive call do not appear. The source made the active and inactive calls. Calls follow the shape of the dose curve; as a rule, active = well fitted inhibition curve with a large enough effect; inconclusive = small, poorly fitted or top-dose-only effect; inactive = flat fitted curve, though single readings scatter.
Potency is read from the fitted curve at half-maximal effect.

Sequence of Tyrosyl-DNA phosphodiesterase 1 (Homo sapiens) (Q9NUW8 whole entry, looked up): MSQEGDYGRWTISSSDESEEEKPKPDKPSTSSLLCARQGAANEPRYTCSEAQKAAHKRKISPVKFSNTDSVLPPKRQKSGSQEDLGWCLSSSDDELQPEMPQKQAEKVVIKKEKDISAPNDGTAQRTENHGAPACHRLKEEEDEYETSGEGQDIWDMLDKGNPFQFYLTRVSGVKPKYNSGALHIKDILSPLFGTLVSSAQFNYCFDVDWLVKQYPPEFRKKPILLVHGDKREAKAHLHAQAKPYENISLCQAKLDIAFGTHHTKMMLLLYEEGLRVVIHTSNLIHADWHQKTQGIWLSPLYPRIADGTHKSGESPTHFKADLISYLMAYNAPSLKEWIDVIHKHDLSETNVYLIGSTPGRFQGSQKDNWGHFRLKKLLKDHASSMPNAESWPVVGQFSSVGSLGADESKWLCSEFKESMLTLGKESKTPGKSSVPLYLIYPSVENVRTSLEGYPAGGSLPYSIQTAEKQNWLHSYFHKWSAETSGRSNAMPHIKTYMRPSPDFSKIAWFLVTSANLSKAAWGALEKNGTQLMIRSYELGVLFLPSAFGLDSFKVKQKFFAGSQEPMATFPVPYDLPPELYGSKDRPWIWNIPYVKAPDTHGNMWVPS

This experiment concerns the target Tyrosyl-DNA phosphodiesterase 1 (Homo sapiens) (UniProt Q9NUW8). Description: Confirmation Assay for Inhibitors of Tyrosyl-DNA Phosphodiesterase (TDP1) (AID 489007). Also: nearly all actives have a fitted effect of over 40% in size. Conditions: recombinant human TDP1 enzymatic activity, dose-response. The method in brief: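 AlphaScreen assay of tyrosine-FITC cleavage from a biotinylated DNA substrate (15 nM) by E. coli-expressed human Tdp1 (1 nM). Sequence: compound preincubation 15 min, reaction 5 min, bead detection 10 min, all at room temperature. No-enzyme wells give maximum signal.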
For `Cc1ccc(CN2C(=O)N/C(=C/c3ccc(-c4ccc(C(=O)O)cc4)o3)C2=O)cc1`, the Potency is 12.6 µM (active).
As for `CCCCNC(=O)COC(=O)c1ccc(Cl)c(S(=O)(=O)N2CCCC2)c1`, the figure is 100 µM (active); as for `CCOC(=O)N1CCC(N2Cc3cccc(C(=O)NCc4ccc5c(c4)OCO5)c3C2=O)CC1`, 15.8 µM (active).
Consider `O=C(O)c1cc(-c2ccc(/C=N/N3C(=O)C4C5C=CC(C6CC56)C4C3=O)o2)ccc1Cl` (centres undefined), for which the Potency is 31.6 µM (active).
Take `CCN(CC)Cc1c(O)c(Cl)cc2c(C)cc(=O)oc12`: the Potency is 14.1 µM (active).
For `COc1ccc(S(=O)(=O)NCc2cccs2)cc1`, the Potency is 112 µM (active).
To `CCc1nnc(NC(=O)c2sc3nc4c(cc3c2N)CCCCCC4)s1` belongs 112 µM (active).
Regarding `C=CCCN(Cc1ccccc1)S(=O)(=O)c1ccccc1Br`, the Potency is 56.2 µM (active).
As to `O=C(N/N=C/c1cccc(Br)c1)c1ccc(Br)cc1`, the Potency is 50.1 µM (active).
On to `Cc1ccc(NC(=O)c2noc3c2CCC3)cc1C`, for which the Potency is 12.6 µM (active).
Take `Cn1nnnc1SCC(=O)Nc1ccccn1`: the Potency was 7.08 µM (active).
For the compound `Oc1ccc(/C=N/N2CCOCC2)c(O)c1O`, the Potency is 100 µM (active).
`O=C(O)c1ccc2ncsc2c1`: the Potency is 39.8 µM (active).
`OC[C@@H]1[C@@H](c2ccccc2)C(c2cccc(Cl)c2)=NN1c1ccccc1`: the Potency is 10 µM (active).
In the case of `COc1ccc(CCN2C(=O)C3C4CC(C5C(C(N)=O)=NOC45)C3C2=O)cc1OC` (centres undefined), the Potency is 112 µM (active).
As for `O=C(NC1CC1)c1cc(-c2ccco2)nc2ccccc12`, the figure is 3.55 µM (active); as for `C=C1c2cccc(OC)c2O[C@H](C(=O)OCC)[C@@H]1CCCCCC`, 0.0251 µM (active); as for `CC(=O)NC1=NC(=O)/C(=C/c2cc(C)n(-c3cccc(C(=O)O)c3)c2C)S1`, 2 µM (active).
As to `CC1=N/C(=C/c2ccco2)C(=O)O1`, the Potency is 3.55 µM (active).
As for `Cc1nn(Cc2ccc(F)cc2)c(C)c1NC(=O)c1cc2ncc(Br)cn2n1`, the figure is 44.7 µM (active); as for `O=C(CSc1nnc(SCc2ccccc2)s1)N/N=C/c1c[nH]c2ccccc12`, 4.47 µM (active).
`CCCCCc1nnc(NC(=O)Cc2cccs2)s1`: the Potency was 25.1 µM (active).
In the case of `O=C(O)/C=C/c1ccc([N+](=O)[O-])o1`, the Potency is 50.1 µM (active).
With `Cc1ccc(S(=O)(=O)N2CCCN(c3nc4cc(C)ccc4cc3C#N)CC2)cc1`, the Potency was 39.8 µM (active).
For `Cc1nc(S/C(=C/c2ccc(OCc3ccc(C(=O)O)cc3)cc2)C(=O)O)n[nH]1`, the Potency is 35.5 µM (active).
To `Cc1ccccc1Nc1cccc2nonc12` belongs 100 µM (active).
Turning to `Cc1ccc(S(=O)(=O)N2CCCCC2)cc1C(=O)Nc1ccc(S(=O)(=O)Nc2ncccn2)cc1`, the Potency is 14.1 µM (active).
Consider `Cc1ccc2nc(-c3ccncc3)cc(C(=O)Nc3ccc(OC(F)F)cc3)c2c1`, for which the Potency is 70.8 µM (active).
To `Cc1ccc(C(=O)O)cc1-c1ccc(/C=C2/NC(=O)N(c3ccccc3)C2=O)o1` belongs 7.08 µM (active); to `Cc1ccc(C(=O)O)cc1-c1ccc(/C=C2\SC(=O)N(CC(=O)Nc3ccccc3)C2=O)o1`, 6.31 µM (active).
For `CCOC(=O)c1sc2nc3c(SCCC(=O)O)cc(C(=O)c4cc(OC)ccc4O)cn3c(=O)c2c1C`, the Potency is 2.82 µM (active).
Regarding `COc1ccc(N2Cc3cccc(C(=O)N4CCN(C(=O)c5ccco5)CC4)c3C2=O)cc1`, the Potency is 7.08 µM (active).
As for `O=C(CSc1nccc(=O)[nH]1)NCc1ccco1`, the figure is 31.6 µM (active); as for `N#C/C(=C\c1ccc(OCc2ccc(F)cc2)cc1)C(=O)Nc1cccc(C(=O)O)c1`, 14.1 µM (active).
To `CCC(=O)c1ccc(CCCCCC(=O)O)s1` belongs 31.6 µM (active).
On to `Cc1nc(SCC(=O)O)c(C#N)c2c1CCCC2`, for which the Potency was 8.91 µM (active).
As to `O=C(O)C1C2C=CC3(O2)C1C(=O)N1c2ccccc2C2OCCC2C13` (centres undefined), the Potency was 35.5 µM (active).
As for `CC(=O)c1ccc(NC(=O)c2noc3c2CCC3)cc1`, the figure is 50.1 µM (active); as for `Cc1ccc(CNC(=O)c2ccc(-n3cccc3)cc2)cc1`, 12.6 µM (active).
